{
  "source": "PubChem BioAssay (Tox21)",
  "note": "Where “and” joins values, the source holds several entries; their conditions need not be identical. Equal values may be shown once. Records with an inconclusive call do not appear. Entries that show only a call come without a potency. Unmarked numbers belong to inactive results. Calls of active or inactive are those of the source.",
  "data": [
    {"biological_target": "Glucocorticoid receptor (Homo sapiens) (UniProt P04150)", "sequence (P04150 whole entry, looked up)": "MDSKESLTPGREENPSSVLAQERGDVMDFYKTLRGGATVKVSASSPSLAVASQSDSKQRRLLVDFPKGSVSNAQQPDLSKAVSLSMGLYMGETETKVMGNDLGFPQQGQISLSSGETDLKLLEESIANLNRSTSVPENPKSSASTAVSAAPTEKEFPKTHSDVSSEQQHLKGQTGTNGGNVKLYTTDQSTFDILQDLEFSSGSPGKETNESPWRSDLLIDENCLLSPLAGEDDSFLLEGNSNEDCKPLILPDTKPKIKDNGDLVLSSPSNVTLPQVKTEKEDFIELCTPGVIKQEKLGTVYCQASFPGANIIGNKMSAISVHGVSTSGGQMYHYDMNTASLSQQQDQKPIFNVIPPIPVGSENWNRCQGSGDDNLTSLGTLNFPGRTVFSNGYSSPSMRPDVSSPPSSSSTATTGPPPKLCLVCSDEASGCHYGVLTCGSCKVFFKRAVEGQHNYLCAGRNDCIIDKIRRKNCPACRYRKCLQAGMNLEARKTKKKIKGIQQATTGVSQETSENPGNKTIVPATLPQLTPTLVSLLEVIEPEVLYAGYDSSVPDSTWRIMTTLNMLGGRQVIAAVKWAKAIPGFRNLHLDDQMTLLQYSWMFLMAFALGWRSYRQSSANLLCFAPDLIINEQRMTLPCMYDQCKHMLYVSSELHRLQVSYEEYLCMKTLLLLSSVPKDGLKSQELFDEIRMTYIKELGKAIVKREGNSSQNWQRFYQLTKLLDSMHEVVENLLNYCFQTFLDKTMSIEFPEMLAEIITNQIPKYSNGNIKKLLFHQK", "experiment": "qHTS assay to identify small molecule agonists of the glucocorticoid receptor (GR) signaling pathway (AID 720691; active means well fitted activation curve with a large enough effect in the signal ratio in the repeat runs, not every such curve was filed as active; the % refers to the signal ratio)", "details": "GR-bla HeLa, beta-lactamase reporter ratio, 18 h; series mostly up to 62.4 µM; activation: at the top concentration", "procedure,_shortened": "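Agonist-mode qHTS in HeLa cells stably expressing a glucocorticoid-response-element beta-lactamase reporter. Fluorescence intensity read with FRET substrate (2 h, room temperature) after 18 h compound treatment at 37 C.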", "units": {"activation": "%"}, "values": [
      {"molecule": "Nc1ccc(Br)cc1", "outcome": "inactive"},
      {"molecule": "CON(C)C(=O)Nc1ccc(Cl)c(Cl)c1", "outcome": "inactive"},
      {"molecule": "O=c1n(Cl)c(=O)n(Cl)c(=O)n1Cl", "outcome": "inactive"},
      {"molecule": "O=S(=O)(c1ccc(Cl)cc1)c1cc(Cl)c(Cl)cc1Cl", "outcome": "inactive"},
      {"molecule": "CCC[CH2][Sn]([Cl])([Cl])[Cl]", "outcome": "inactive"},
      {"molecule": "CN1C(=O)CN=C(c2ccccc2)c2cc(Cl)ccc21", "activation": -8.15},
      {"molecule": "BrCCBr", "outcome": "inactive"},
      {"molecule": "Cc1cc(-c2cc(C)c(N)c(C)c2)cc(C)c1N", "outcome": "inactive"},
      {"molecule": "Cc1cccc([N+](=O)[O-])c1", "outcome": "inactive"},
      {"molecule": "CCCCOC(=O)c1ccccc1C(=O)OCCCC", "outcome": "inactive"}
    ]},
    {"biological_target": "Glucocorticoid receptor (Homo sapiens) (UniProt P04150)", "experiment": "qHTS assay to identify small molecule antagonists of the glucocorticoid receptor (GR) signaling pathway (AID 720692; active means well fitted inhibition curve with a large enough effect in the signal ratio in the repeat runs, not every such curve was filed as active; the % refers to the signal ratio; further: potency means the concentration at half of the fitted maximal effect)", "details": "GR-bla HeLa, beta-lactamase FRET ratio, dexamethasone-stimulated, 18 h; series mostly up to 58.5 µM; activity change, negative = inhibition: at the top concentration", "procedure,_shortened": "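Inhibition of dexamethasone-driven (5 nM final) beta-lactamase expression was measured in GRE-reporter HeLa cells over 18 h at 37C. Fluorescence was read after 2 h with the B/G FRET substrate at room temperature.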", "values": [
      {"molecule": "CON(C)C(=O)Nc1ccc(Cl)c(Cl)c1", "activity change, negative = inhibition": "-21.4% [at 78.9 µM]"},
      {"molecule": "O=c1n(Cl)c(=O)n(Cl)c(=O)n1Cl", "Potency": "inactive"},
      {"molecule": "CN1C(=O)CN=C(c2ccccc2)c2cc(Cl)ccc21", "Potency": "13.4 µM (active) and 28 µM (active)"},
      {"molecule": "BrCCBr", "Potency": "inactive"}
    ]}
  ]
}
